For 40 compounds, Potency results are on record in PubChem BioAssay (NCATS).

SMILES strings stand for the structures. Records with an inconclusive call do not appear. Where a call stands in place of a potency, no number is given. The source made the active and inactive calls. Calls follow the shape of the full dose curve.

In the experiment the target is Retinoic acid receptor RXR-alpha (Homo sapiens) (UniProt P19793). Put plainly: qHTS assay for small molecule agonists of retinoid X receptor alpha signaling (AID 588544). The note with it: HEK293T RXRa-UAS-bla, beta-lactamase reporter, 18 h; series mostly up to 76.7 µM. An excerpt: NIH Chemical Genomics Center [NCGC] U.S. Environmental Protection Agency [EPA] National Institutes of Environmental Health Sciences [NIEHS] National Toxicology Program [NTP] NCGC Assay Overview The Retinoid X receptor (RXR), a nuclear hormone receptor is expressed in liver, spleen, placenta, epidermis, central nervous system. These receptors are able to form homo and heterodimers with other nuclear receptors and due to this heterodimerizing ability, RXR functions as master regulators producing diverse physiological effects. Three subtypes of RXR exist; alpha, beta and gamma. Retinoid X receptor alpha (RXR-alpha) has potential roles in metabolic signaling pathways, skin alopecia, dermal cysts, cardiac development, insulin sensitization etc. Therefore screening environmental chemicals on RXR-alpha signaling can be used for the studies focused on such therapeutic applications.
Sequence of Retinoic acid receptor RXR-alpha (Homo sapiens) (P19793 whole entry, looked up): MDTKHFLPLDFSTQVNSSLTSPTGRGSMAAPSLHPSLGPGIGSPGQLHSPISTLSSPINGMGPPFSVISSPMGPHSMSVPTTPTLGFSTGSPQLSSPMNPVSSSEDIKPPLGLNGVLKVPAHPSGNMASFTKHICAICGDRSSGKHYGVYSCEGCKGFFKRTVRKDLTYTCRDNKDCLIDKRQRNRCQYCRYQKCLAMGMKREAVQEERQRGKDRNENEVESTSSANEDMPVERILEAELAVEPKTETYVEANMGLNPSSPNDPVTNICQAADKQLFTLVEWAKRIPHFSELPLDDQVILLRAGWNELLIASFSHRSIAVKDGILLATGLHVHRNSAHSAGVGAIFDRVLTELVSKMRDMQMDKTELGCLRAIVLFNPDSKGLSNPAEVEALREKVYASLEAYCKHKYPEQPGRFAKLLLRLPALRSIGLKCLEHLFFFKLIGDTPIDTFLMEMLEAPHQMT
NCGC Assay Protocol Summary Using a beta-lactamase reporter-gene under control of Retinoid X receptor--alpha (RXR-alpha) response element, a cell-based assay [GeneBLAzer (RXR-alpha -UAS-bla assay developed by Invitrogen] was used to measure RXR-alpha ligands signaling. GeneBLAzer RXR-alpha -UAS-bla HEK293T cells were used with assay medium containing 2% charcoal-stripped FBS. The assay was performed in clear bottom black Greiner 1536-well plates. 9-cis-retinoic acid was used in the screen as the positive control. Library compounds were measured for their ability to stimulate the reporter gene activity. Compounds were screened in a titration series in 1536-well format. The fluorescence intensity (405 nm excitation, 460/530 nm emission) was measured using an EnVision plate reader. Data was normalized relative to 9-cis-retinoic acid control (500 nM, 100%), and DMSO only wells (basal, 0%). Concentration-response titration points for each compound were fitted to the Hill equation yielding concentrations of half-maximal stimulation (EC50) and maximal response (efficacy) values. qHTS protocol for RXR-alpha beta-lactamase assay in agonist mode [Step] [Parameter] [Value] [Description] 1. Reagent; 6 uL; 2500 cells/well 2. Incubation; 37 C for 4 hrs 3. Compounds; 23 nL; 0.59 nM to 92 uM 4. Controls (9-cis-retinoic acid); 23 nL, - One column with dose response, start 38 uM, 1:3 dilutions in duplicates - Final concentrations of 500 nM and 50 nM in two columns 5. Incubation; 37 C for 18 hrs 6. Detection reagent; 1 uL of CCF4-dye 7. Incubation; RT for 2 hrs 8. Detection; Fluorescence; Envision plate reader
For orientation: In qHTS, concentration-response curves come from the screen itself.
Take `C=CC(=O)OCC(C)OCC(C)OCC(C)OC(=O)C=C` (stereo not given): the Potency entry was “inactive”.
With `COC(=O)c1c(Cl)nn(C)c1S(=O)(=O)NC(=O)Nc1nc(OC)cc(OC)n1` the entry was “inactive”; with `CCOC(=O)COc1cc(-n2ncc(C(F)(F)F)c(C)c2=O)c(F)cc1Cl`, “inactive”; with `C[Si]1(C)O[Si](C)(C)O[Si](C)(C)O[Si](C)(C)O[Si](C)(C)O1`, “inactive”.
With `CCOCCOCCOC(C)=O` the entry was “inactive”; with `CC(C)CCCCCCCCCCCCCCC(=O)O`, “inactive”; with `C=C(C)C(=O)OCCC[Si](Cl)(Cl)Cl`, “inactive”.
Turning to `Nc1ccc(N)c2c1C(=O)c1c(N)ccc(N)c1C2=O`, the Potency result is “inactive”.
With `CC1=CC(=O)CC(C)(C)C1` the entry was “inactive”; with `C1CCC2(CCCCO2)OC1`, “inactive”.
For `CC(C)CC(C)(O)C#CC(C)(O)CC(C)C` (stereo not given) the value was “inactive”; for `CS(=O)(=O)c1ccc(Cl)cc1`, “inactive”.
With `O=S(=O)(O)c1ccc(N=Nc2cc(S(=O)(=O)O)c3ccccc3c2O)c2ccccc12` the entry was “inactive”.
`CC(C)(C)C(O)/C(=C\c1ccc(Cl)cc1)n1cncn1` (stereo not given): the Potency result is “inactive”.
Regarding `CC(C)c1ccc(C(C)C)cc1`, the Potency entry is “inactive”.
For `C[Si](C)(C)N[Si](C)(C)C` the value was “inactive”.
For `c1ccc(B(c2ccccc2)c2ccccc2)cc1` the value was “inactive”; for `CC1(C)CC(N)CC(C)(CN)C1` (stereo not given), “inactive”.
For `O=c1oc(=O)c2cc3c(=O)oc(=O)c3cc12` the value was “inactive”; for `CCCCCCCCCCCCO`, “inactive”; for `N[C@@H]1[C@@H](O)[C@H](O)[C@@H](CO)O[C@H]1O`, “inactive”.
In the case of `CCCCCCCCCCCO`, the Potency result was “inactive”.
With `CCCCCCCCC(=O)O`, the Potency entry was “inactive”.
For the compound `CC(C)=CCC[C@@H](C)[C@H]1CC[C@@]2(C)C3=C(CC[C@]12C)[C@@]1(C)CC[C@H](O)C(C)(C)[C@@H]1CC3`, the Potency entry is “inactive”.
For `CC(C)C(=O)OC(=O)C(C)C` the value was “inactive”; for `CCCCCCCC/C=C\CCCCCCCC(=O)OC`, “inactive”.
With `C=CCOC(=O)CC(C)C` the entry was “inactive”.
For `C=CC(=O)NC(C)(C)CS(=O)(=O)O` the value was “inactive”.
As for `C=CC(=O)OCC[N+](C)(C)C`, the Potency entry is “inactive”.
Consider `CCOCCOCCOCC`, for which the Potency entry is “inactive”.
For `O=C(O)c1cccc(C(=O)O)c1` the value was “inactive”.
For `CCOCCOCCOCCO` the value was “inactive”; for `COC(=O)c1ccc(C(=O)OC)cc1`, “inactive”; for `COC(=O)c1ccc(CNS(C)(=O)=O)cc1S(=O)(=O)NC(=O)Nc1nc(OC)cc(OC)n1`, “inactive”.
Take `CC1(C)C(=O)N(Br)C(=O)N1Cl`: the Potency result was “inactive”.
For `Cl[Si](Cl)(c1ccccc1)c1ccccc1` the value was “inactive”; for `C[Si](Cl)(Cl)[Si](C)(Cl)Cl`, “inactive”; for `CSc1ccc(Cl)cc1`, “inactive”.
For `CC(C)OB(OC(C)C)OC(C)C` the value was “inactive”; for `FC(F)(F)c1ccc(Cl)c(Cl)c1`, “inactive”.
